Results on nine compounds are retold here after PubChem BioAssay (NCI).

About 83,000 compounds went through this panel and 20% of them were active in at least one assay; those are over-represented in the sample as a whole.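 Plates (96-well) were seeded with cells, treated with compound at one concentration, and incubated for 48 hours before percent growth was determined.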 Values without a mark were called inactive. Activity calls are given as the source filed them. How the source made its calls: active means growth percent below 10; inactive means the rest.

Among the test systems are HCT-15 colon; HT29 colon; SNB-19 CNS; U251 CNS; PC-3 prostate; SK-MEL-5 melanoma; UACC-62 melanoma; LOX IMVI melanoma; SK-MEL-28 melanoma; SK-MEL-2 melanoma; EKVX NSCLC; SN12C renal; UO-31 renal; TK-10 renal; ACHN renal; CAKI-1 renal; A498 renal; CCRF-CEM leukemia; MOLT-4 leukemia.
Test in all cases: NCI-60 one-dose screen, 48 h (100 = growth as untreated, 0 = no growth, -100 = all killed)
Common to all, as to conditions: 10 µM unless noted

For the compound `CC1(C)CC[C@]2(C(=O)O)CC[C@]3(C)C(=CC[C@@H]4[C@@]5(C)C[C@@H](Cc6cn([C@@H]7O[C@H](CO)[C@@H](O)[C@H](O)[C@H]7O)nn6)[C@H](O)C(C)(C)[C@@H]5CC[C@]43C)[C@@H]2C1`, the growth with HCT-15 colon is 106%; in the experiment with HT29 colon it was 99.1%; in the experiment with SNB-19 CNS it was 97%; in the experiment on U251 CNS, 92%; in the experiment on PC-3 prostate, 93.4%; with SK-MEL-5 melanoma it was 100%. For the same compound, the growth in the experiment on UACC-62 melanoma is 93.2%; in the experiment with LOX IMVI melanoma, 99.4%; with SK-MEL-28 melanoma it was 103%; in the experiment on SK-MEL-2 melanoma it was 113%; in the experiment with EKVX NSCLC, 99.4%; in the experiment on SN12C renal it was 99.7%. Moreover, the growth with UO-31 renal was 96.3%; in the experiment on TK-10 renal, 93.6%; in the experiment with ACHN renal it was 100%; in the experiment with CAKI-1 renal, 98.3%; with A498 renal it was 98.8%; in the experiment with CCRF-CEM leukemia, 96.4%. The growth with MOLT-4 leukemia was 83.4%.
With `CCOC(=O)c1n[nH]n2c1nc(=O)c1cnn(C)c12`, the growth in the experiment with HCT-15 colon was 105%; in the experiment on HT29 colon, 107%; in the experiment on SNB-19 CNS, 102%; in the experiment with U251 CNS, 100%; in the experiment on PC-3 prostate it was 97.7%; in the experiment with SK-MEL-5 melanoma, 105%. The growth was 106% with UACC-62 melanoma; 103% in the experiment on LOX IMVI melanoma; 113% in the experiment on SK-MEL-28 melanoma; 99.6% with SK-MEL-2 melanoma; 102% in the experiment on EKVX NSCLC; 105% in the experiment on SN12C renal. Besides, the growth with UO-31 renal is 84.4%; in the experiment with TK-10 renal, 97.6%; in the experiment with ACHN renal it was 105%; with CAKI-1 renal, 103%; with A498 renal it was 110%; in the experiment on CCRF-CEM leukemia, 95.6%. Besides, in the experiment on MOLT-4 leukemia, the growth is 99.7%.
In the case of `CCOC(=O)C1=C(c2ccccc2)N=c2s/c(=C/c3ccc(Br)cc3)c(=O)n2C1c1ccc(O)cc1` (stereo not drawn), the growth in the experiment with HCT-15 colon was 82.3%; with HT29 colon it was 87.6%; in the experiment on SNB-19 CNS, 86.7%; with U251 CNS, 81.1%; in the experiment with PC-3 prostate, 64.1%; in the experiment with SK-MEL-5 melanoma it was 91.9%. The growth was 76.1% in the experiment on UACC-62 melanoma; 91.7% in the experiment with LOX IMVI melanoma; 92.5% in the experiment with SK-MEL-28 melanoma; 95.9% in the experiment on SK-MEL-2 melanoma; 76.8% in the experiment with EKVX NSCLC; 78.5% in the experiment on UO-31 renal. For the same compound, the growth in the experiment with TK-10 renal was 91.7%; with ACHN renal, 104%; in the experiment on CAKI-1 renal it was 62.2%; in the experiment with A498 renal, 73.2%; in the experiment on CCRF-CEM leukemia it was 83%; with MOLT-4 leukemia, 68%.
As for `COc1ccc(NC(=O)c2cccc(C3CCc4c(cc(OC)c(OC)c4OC)O3)c2)cc1` (stereo not drawn), the growth is 17.3% in the experiment with HCT-15 colon; 6.06% (active) with HT29 colon; 33.3% with SNB-19 CNS; 23.4% in the experiment with U251 CNS; 5.96% (active) with PC-3 prostate; 4.29% (active) in the experiment with SK-MEL-5 melanoma. Also, the growth in the experiment with UACC-62 melanoma was 31.6%; in the experiment on LOX IMVI melanoma, 28.7%; in the experiment on SK-MEL-28 melanoma, 47%; in the experiment with SK-MEL-2 melanoma it was 9.28% (active); in the experiment on EKVX NSCLC, 47%; in the experiment with UO-31 renal, 28.8%. Besides, the growth was 43.7% in the experiment on TK-10 renal; 41.1% with ACHN renal; 44.6% in the experiment on CAKI-1 renal; -8.67% (active) in the experiment on A498 renal; -1.05% (active) in the experiment with CCRF-CEM leukemia; 9.23% (active) in the experiment with MOLT-4 leukemia.
Take `O=C(CCCCl)NNc1nccc(Nc2ccc(S(=O)(=O)Nc3ccncc3)cc2)n1`: the growth is 103% in the experiment with HCT-15 colon; 102% with HT29 colon; 106% with SNB-19 CNS; 103% in the experiment with U251 CNS; 93% in the experiment with PC-3 prostate; 105% in the experiment with SK-MEL-5 melanoma. Moreover, the growth in the experiment with UACC-62 melanoma was 102%; in the experiment on LOX IMVI melanoma it was 98%; in the experiment with SK-MEL-28 melanoma it was 107%; with SK-MEL-2 melanoma, 92.7%; in the experiment on EKVX NSCLC, 105%; with SN12C renal it was 102%. The growth in the experiment with UO-31 renal is 92.2%; in the experiment with TK-10 renal, 85.8%; in the experiment with ACHN renal, 104%; in the experiment on CAKI-1 renal, 93.9%; with A498 renal it was 110%; with CCRF-CEM leukemia, 116%. Further, the growth in the experiment with MOLT-4 leukemia was 112%.
On to `C=CCN=C(N)SCCCCCCSC(N)=NCC=C`, for which the growth was 96.4% with HCT-15 colon; 73.2% in the experiment with HT29 colon; 102% in the experiment on SNB-19 CNS; 68.5% in the experiment with PC-3 prostate; 101% with SK-MEL-5 melanoma; 87.5% in the experiment with UACC-62 melanoma. The growth is 93.1% in the experiment on LOX IMVI melanoma; 103% in the experiment on SK-MEL-28 melanoma; 80.5% in the experiment on SK-MEL-2 melanoma; 98.4% with EKVX NSCLC; 97.4% in the experiment on SN12C renal; 80.6% with UO-31 renal. Besides, the growth with TK-10 renal was 79.6%; in the experiment on ACHN renal it was 106%; in the experiment on CAKI-1 renal, 97.7%; with A498 renal, 79.3%; in the experiment with CCRF-CEM leukemia, 106%; in the experiment on MOLT-4 leukemia, 81.8%.
Turning to `COc1ccc(/C=C/C(=O)c2cc3c(N)c(C(=O)Nc4ccc(OC)cc4)sc3nc2C)cc1`, the growth is 20.6% with HCT-15 colon; -18% (active) with HT29 colon; 16.3% in the experiment on SNB-19 CNS; 20.2% in the experiment on U251 CNS; 32.3% with PC-3 prostate; 9.81% (active) in the experiment with SK-MEL-5 melanoma. Besides, the growth in the experiment with UACC-62 melanoma was 21.8%; with LOX IMVI melanoma it was 31.6%; with SK-MEL-28 melanoma, 55.7%; in the experiment on SK-MEL-2 melanoma it was 15.4%; with EKVX NSCLC it was 45.2%; in the experiment on SN12C renal, 31.6%. The growth in the experiment with UO-31 renal was 41%; in the experiment with TK-10 renal it was 40.8%; in the experiment with ACHN renal, 42.6%; in the experiment with CAKI-1 renal it was 24.8%; in the experiment with A498 renal, 18.6%; with CCRF-CEM leukemia it was 19.9%. Besides, in the experiment with MOLT-4 leukemia, the growth is 33.3%.
`CC1(C)CCC(S(=O)(=O)c2ccc3c(c2)/C(=N\O)c2cc(S(=O)(=O)N4CCN(c5ccc(F)cc5O)CC4)ccc2-3)CC1`: the growth is -75.1% (active) in the experiment on HCT-15 colon; -88.7% (active) in the experiment on HT29 colon; -72.7% (active) with SNB-19 CNS; -97.7% (active) in the experiment with U251 CNS; -64.2% (active) in the experiment on PC-3 prostate; -93.6% (active) in the experiment with SK-MEL-5 melanoma. In addition, the growth is -69.7% (active) with UACC-62 melanoma; -82.6% (active) in the experiment on LOX IMVI melanoma; -72.2% (active) in the experiment on SK-MEL-28 melanoma; -85.6% (active) with SK-MEL-2 melanoma; -53% (active) with EKVX NSCLC; 19.8% in the experiment on SN12C renal. For the same compound, the growth in the experiment with UO-31 renal is -91.4% (active); with TK-10 renal, -82% (active); with ACHN renal, 0.0292% (active); in the experiment on CAKI-1 renal it was -76.1% (active); in the experiment with A498 renal, -65.3% (active); with CCRF-CEM leukemia it was -63.4% (active). Besides, the growth in the experiment with MOLT-4 leukemia is -71.9% (active).
In the case of `CCCCCCCCn1ccc2cc(NC(=O)Cn3cc(CN4CCN(CC)CC4)nn3)ccc21`, the growth in the experiment with HCT-15 colon is 22.5%; with HT29 colon it was -26.4% (active); with SNB-19 CNS it was 61.4%; in the experiment on U251 CNS, 5.79% (active); in the experiment with PC-3 prostate, 82.6%; with SK-MEL-5 melanoma, 78.1%. For the same compound, the growth in the experiment on UACC-62 melanoma was -78.2% (active); in the experiment on LOX IMVI melanoma it was -74.5% (active); with SK-MEL-28 melanoma, 80.5%; in the experiment on SK-MEL-2 melanoma, 101%; with EKVX NSCLC, 88%; in the experiment with SN12C renal, 64.1%. Also, the growth was 47.5% with UO-31 renal; 99.2% with TK-10 renal; 111% with ACHN renal; 69.6% in the experiment with CAKI-1 renal; 90.5% in the experiment on A498 renal; -41.2% (active) in the experiment on CCRF-CEM leukemia. Also, the growth with MOLT-4 leukemia was 39.3%.
